# Source: ChEMBL document CHEMBL3988442, “University of Dundee, Small-Polar-MMV Screening Library” (2021)
# Target: Shiga toxin 2 (Escherichia coli O157:H7) (UniProt P09385+P09386)
# Assay: E. coli 0.157:H7 Shiga Toxin SOP - stx2 screening assay
# Format: functional
# Parameters: scale not given: direction of the effect not stated beside the values
# Details: 30 µM
row,SMILES,Percent Effect
1,CC(NCc1cccnc1)c1ccc(OCC(=O)NC2CC2)cc1 (stereo not given),-1.84%
2,CCOc1nnc(CNC2CCCN(c3ccc(C)nn3)C2)s1 (stereo not given),19.6%
3,CCn1nc(C)c2nc(C(C)C)nc(NCCCO)c21,-3.03%
4,Cn1cc(C(=O)N2C[C@@H]3COC[C@]3(COCc3cccnc3)C2)cn1,-6.37%
5,O=C(NCCCNc1ccccc1)c1scnc1Cl,-10.4%
6,CC(C)c1nn(C)c(Cl)c1CNCc1ccc2c(c1)OCCO2,32.9%
7,CC(C)N1CCC(Cc2cnc(-c3cccc(C(=O)O)c3)cn2)C1 (stereo not given),16%
8,O=C(NCCN1CCc2ccccc2C1)c1scnc1Cl,-3.31%
9,CC(C)CN1CCCC2(CCN(C(=O)c3cnccn3)C2)C1 (stereo not given),-7.5%
10,Cc1cnc(CN2CCOC(Cn3nc(C)nc3C)C2)cn1 (stereo not given),-9.64%
11,COc1cccc(CNC(=O)N2CCN(Cc3cc(C)on3)CC2)c1,4.64%
12,CCOC(CC)C(=O)NCCC(=O)N1CCN(c2ncccn2)CC1 (stereo not given),-0.0687%
13,CCc1n[nH]c(C2CN(C(=O)c3ccsc3)CCO2)n1 (stereo not given),21.9%
14,CC(C)C(C(=O)N1CCN(c2ccncc2)CC1)n1cncn1 (stereo not given),-47.8%
15,O=C(c1ccc(F)c(F)c1)N1CCCC1CN1CCCC1 (stereo not given),-41.7%
16,c1ccc2oc(CCCN3CCOC(Cn4cccn4)C3)nc2c1 (stereo not given),-3.52%
17,CN(C)C(=O)CN1C(=O)CCC12CCN(Cc1cccn1C)CC2,0.848%
18,COCCn1cc(C(=O)N2CCCC2c2cc(C)no2)ccc1=O (stereo not given),3.38%
19,Cn1nc(COc2cccnc2)c2c1CCN(c1cnccn1)C2,7.98%
20,c1cc(CNCc2ccnc(N3CCOCC3)c2)c2c(c1)OCCO2,-11.8%

row,SMILES,Percent Effect
1,CNS(=O)(=O)c1ccc(C(=O)NCCNc2ncccn2)cc1,25.5%
2,CCc1ccc(CCC(=O)N2CCOCC2c2ncon2)cc1 (stereo not given),20.7%
3,O=S(=O)(N1CCCC1)N1CCCCC1CCc1ccccc1 (stereo not given),10.8%
4,CC(C)C1CN(c2ncc(F)cn2)CCC(=O)N1Cc1ccc(F)cc1 (stereo not given),-4.93%
5,COc1ccccc1CN1CCC2(CC1)CC(Oc1ccccn1)CO2 (stereo not given),-0.702%
6,O=C(N1CCC(Nc2cccnn2)CC1)C1(c2ccc(F)cc2)CC1,-20.3%
7,CC(=O)N1CCN(c2cc(-c3ccccc3)nc3c(C)c(C)nn23)CC1,-33.1%
8,CCOc1cc(/C=C/c2ncc(C(=O)O)s2)ccc1O,-21.4%
9,Cc1cnn(CC2CCCN2Cc2coc(-c3ccccc3)n2)c1 (stereo not given),-30.1%
10,CCO[C@@H]1CO[C@@]2(CCCN(Cc3scnc3C)C2)C1,-25%
11,CCn1cc2c(n1)CN(Cc1ccncc1)CC2COCC1CC1 (stereo not given),-18.6%
12,CS(=O)(=O)NCc1nnc2n1CCN(CC1CC1)C2,4.81%
13,Cc1noc2nc(C3CCN(Cc4ccncc4)CC3)cc(C(F)F)c12,-67.8%
14,Cc1cnn(CC2CCCN2c2nn3cc(C)nc3s2)c1 (stereo not given),-13.5%
15,Cc1cc(CN2CCN(C(=O)c3sccc3C3CC3)CC2)on1,27%
16,COc1ccc(C2CCCN2C(=O)CCNc2ncccn2)cc1 (stereo not given),-17%
17,CCC1c2cccn2CCN1C(=O)c1ccc2nonc2c1 (stereo not given),-4.14%
18,Cc1cc(NC(=O)CN2CCn3c(nnc3C3CC3)C2)n(C)n1,19.6%
19,O=C(NCCNc1ncccn1)Nc1cc(C(F)(F)F)c[nH]c1=O,3.13%
20,O=C(NCCOc1cccc(Cl)c1)C1CC(=O)N(CC2CC2)C1 (stereo not given),-10.5%
